Some test systems named below: NCI-H23 lung; NCI-H226 lung; NCI-H322M lung; HOP-62 NSCLC; NCI-H460 lung; HOP-92 NSCLC; NCI-H522 lung; A549/ATCC NSCLC; 786-0 renal; COLO 205 colon; DU-145 prostate; K-562 leukemia; MALME-3M melanoma; MDA-MB-231 breast; RXF 393 renal; SF-268 CNS; SF-295 CNS; SF-539 CNS; UACC-257 melanoma; M14 melanoma.
Holding throughout (assay): NCI-60 one-dose screen, 48 h (100 = growth as untreated, 0 = no growth, -100 = all killed)
Common to all, as to conditions: 10 µM unless noted

About 83,000 compounds went through this panel and 20% of them were active in at least one assay; those are over-represented in the sample as a whole.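 Values shown are percent growth following 48 h exposure of cells in 96-well plates to a single concentration of compound; below 10 was considered active.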 Unmarked numbers belong to inactive results. Active and inactive are the calls of the source.

For `O=C(O)c1cn(C2CC2)c2cc(N3CCN(Cc4cc(Cl)ccc4O)CC3)c(F)cc2c1=O`, the growth with NCI-H23 lung is 78.8%; in the assay with NCI-H226 lung, 82.8%; in the assay with NCI-H322M lung it was 77.9%; with HOP-62 NSCLC it was 64.1%; with NCI-H460 lung, 52%; with HOP-92 NSCLC, 59.9%. For the same molecule, the growth with NCI-H522 lung is 67.5%; in the assay with A549/ATCC NSCLC, 30.4%; with 786-0 renal, 85.1%; in the assay with COLO 205 colon it was 75.7%; in the assay on DU-145 prostate, 95.2%; in the assay on K-562 leukemia, 46.5%. Besides, the growth in the assay on MALME-3M melanoma was 80.7%; with MDA-MB-231 breast it was 71.3%; with RXF 393 renal, 60.2%; in the assay on SF-268 CNS it was 75.8%; in the assay on SF-295 CNS, 34.3%; in the assay on SF-539 CNS it was 74%. Also, the growth with UACC-257 melanoma was 80.7%; with M14 melanoma, 59.2%.

On to `COc1ccccc1S(=O)Nc1ccccc1` (stereo not given), for which the growth in the assay on NCI-H23 lung was 104%; in the assay on NCI-H226 lung, 102%; with NCI-H322M lung, 94.9%; with HOP-62 NSCLC, 124%; in the assay on NCI-H460 lung, 93.6%; in the assay on HOP-92 NSCLC, 98.5%. The growth in the assay with NCI-H522 lung was 74.9%; in the assay on A549/ATCC NSCLC, 74.4%; with 786-0 renal, 103%; in the assay on COLO 205 colon it was 117%; in the assay on DU-145 prostate, 116%; in the assay with K-562 leukemia it was 104%. Moreover, the growth with MALME-3M melanoma is 86.2%; with MDA-MB-231 breast, 92.5%; in the assay with RXF 393 renal, 100%; in the assay on SF-268 CNS it was 100%; in the assay with SF-295 CNS it was 98.5%; in the assay on SF-539 CNS, 109%. Further, the values for the growth in the assay with UACC-257 melanoma and with M14 melanoma were 78.4% and 111%, respectively.

Take `CCCCCCCCCN(CCCCCCCCC)C(C)C(=O)c1ccc2cc(Br)c3ccccc3c2c1` (stereo not given): the growth is 77.6% with NCI-H23 lung; 102% in the assay with NCI-H226 lung; 116% in the assay on NCI-H322M lung; 95.6% with HOP-62 NSCLC; 110% in the assay with NCI-H460 lung; 72.8% in the assay on HOP-92 NSCLC. Also, the growth in the assay on NCI-H522 lung was 96.5%; with A549/ATCC NSCLC, 86.1%; with 786-0 renal, 90.4%; in the assay on COLO 205 colon, 81.9%; with DU-145 prostate, 88.6%; with K-562 leukemia it was 39.2%. Also, the growth was 118% in the assay with MALME-3M melanoma; 68.9% in the assay with MDA-MB-231 breast; 99.4% in the assay with RXF 393 renal; 87.1% with SF-268 CNS; 100% in the assay with SF-295 CNS; 81.2% in the assay on SF-539 CNS. In addition, the growth is 98.7% in the assay on UACC-257 melanoma and 55.7% in the assay on M14 melanoma.

In the case of `COc1cc2c(c(OC)c1OC)-c1cc(I)c(O)cc1[C@@H](NC(C)=O)CC2`, the growth in the assay on NCI-H23 lung was 48.8%; with NCI-H226 lung, 5.87% (active); with NCI-H322M lung, 70.3%; with HOP-62 NSCLC, 42%; with NCI-H460 lung, 3.02% (active); with HOP-92 NSCLC, 62.1%. Moreover, the growth in the assay with NCI-H522 lung was -12.2% (active); in the assay on A549/ATCC NSCLC it was 14.9%; in the assay with 786-0 renal it was 29.7%; in the assay on COLO 205 colon, -64% (active); in the assay on DU-145 prostate, 16.9%; in the assay with K-562 leukemia, 25.6%. Besides, the growth is 80.2% with MALME-3M melanoma; 7.04% (active) with MDA-MB-231 breast; 37.7% in the assay on RXF 393 renal; 8.91% (active) in the assay with SF-268 CNS; 22.4% in the assay on SF-295 CNS; -27.8% (active) in the assay on SF-539 CNS. In addition, the growth was 61.9% in the assay with UACC-257 melanoma and 14.4% with M14 melanoma.

Regarding `CCOC(=O)CCC[P+](c1ccccc1)(c1ccccc1)c1ccccc1`, the growth with NCI-H23 lung is 87.9%; in the assay on NCI-H226 lung, 108%; in the assay on NCI-H322M lung, 96.4%; with HOP-62 NSCLC it was 99.8%; in the assay with NCI-H460 lung, 82.2%; in the assay with HOP-92 NSCLC, 71.4%. Besides, the growth in the assay on NCI-H522 lung is 63.1%; with A549/ATCC NSCLC, 90.7%; with 786-0 renal it was 101%; in the assay with COLO 205 colon, 71.6%; in the assay on DU-145 prostate it was 90%; with K-562 leukemia, 57.9%. Besides, the growth in the assay with MALME-3M melanoma is 75.4%; in the assay on MDA-MB-231 breast, 80.9%; with RXF 393 renal, 108%; with SF-268 CNS it was 83.2%; in the assay on SF-295 CNS, 105%; in the assay on SF-539 CNS, 89.5%. Besides, the values for the growth in the assay on UACC-257 melanoma and in the assay on M14 melanoma were 27.2% and 87.9%, respectively.

Turning to `O=C(NCCCNC(=O)OCc1ccc2cccc(O)c2n1)OCc1ccc2cccc(O)c2n1`, the growth in the assay on NCI-H23 lung is 70%; in the assay with NCI-H226 lung, 71.1%; with NCI-H322M lung, 59.4%; in the assay on HOP-62 NSCLC it was 32.1%; with NCI-H460 lung, 26.1%; in the assay with HOP-92 NSCLC it was 33.9%. The growth was 18.4% with NCI-H522 lung; 47.5% in the assay with A549/ATCC NSCLC; 60.1% with 786-0 renal; 29.6% in the assay on COLO 205 colon; 28.7% with DU-145 prostate; 14.1% in the assay on K-562 leukemia. In addition, the growth with MALME-3M melanoma is 72.3%; in the assay on MDA-MB-231 breast, 70%; with RXF 393 renal, 0.757% (active); in the assay on SF-268 CNS, 54%; in the assay with SF-295 CNS, 38.7%; in the assay with SF-539 CNS, 35.1%. The growth in the assay on UACC-257 melanoma was 53.9%; with M14 melanoma, 38.9%.

As to `CSc1nc2sc3cc(Cl)c(Cl)cc3n2c(=N)c1C#N`, the growth was 84.8% with NCI-H23 lung; 95% in the assay with NCI-H226 lung; 104% in the assay on NCI-H322M lung; 94.7% in the assay on HOP-62 NSCLC; 98.7% in the assay with NCI-H460 lung; 98.9% in the assay on HOP-92 NSCLC. The growth in the assay with NCI-H522 lung was 89.4%; in the assay with A549/ATCC NSCLC it was 106%; in the assay on 786-0 renal it was 102%; with COLO 205 colon, 122%; in the assay with DU-145 prostate, 107%; with K-562 leukemia, 116%. For the same molecule, the growth is 101% in the assay with MALME-3M melanoma; 83.7% with MDA-MB-231 breast; 149% in the assay with RXF 393 renal; 104% in the assay with SF-268 CNS; 99% in the assay with SF-295 CNS; 91.3% in the assay on SF-539 CNS. Also, the growth was 99.8% in the assay on UACC-257 melanoma and 94.3% with M14 melanoma.

As to `O=C(Nc1ccc(Oc2ccc(F)cc2)c(Cl)c1)c1cnccn1`, the growth with NCI-H23 lung is 65.6%; with NCI-H226 lung, 74.4%; with NCI-H322M lung, 82.2%; with HOP-62 NSCLC, 56.2%; with NCI-H460 lung it was 28%; with HOP-92 NSCLC, 58.2%. Further, the growth was 54.2% in the assay with NCI-H522 lung; 43.7% in the assay with A549/ATCC NSCLC; 81% with 786-0 renal; 69.3% in the assay on COLO 205 colon; 79.5% in the assay with DU-145 prostate; 21.1% with K-562 leukemia. In addition, the growth in the assay on MALME-3M melanoma was 70.1%; in the assay on MDA-MB-231 breast it was 58.7%; in the assay with RXF 393 renal, 72.3%; in the assay with SF-268 CNS it was 72.2%; with SF-295 CNS, 72.9%; with SF-539 CNS it was 67.1%. Moreover, the growth was 79.8% with UACC-257 melanoma and 92.4% with M14 melanoma.

Source of the values: PubChem BioAssay (NCI).
